PubChem BioAssay AID2599 (Sanford-Burnham Center for Chemical Genomics, 2010)
In all, about 330,000 compounds went through this assay and about 5,800 (1.8%) were called active.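 The calls were made as follows: active = inhibition above about 50% at the single tested dose (limit read from the data); inactive = the rest.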 The sample as a whole holds a higher share of actives than the screen did.

Target: Sentrin-specific protease 6 (Homo sapiens) (UniProt Q9GZR1)
Assay: SENP6 protease inhibitors, primary screen, biochemical, luminescence, uHTS (AID 2599);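 also: plate controls were DMSO wells with enzyme for no effect and DMSO wells lacking enzyme for full effect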
Details: Recombinant SENP6 catalytic domain, aminoluciferin luminescence; at 10 µM; active compounds read high

Chain of Sentrin-specific protease 6 (Homo sapiens) (Q9GZR1 628-1112 limits assumed): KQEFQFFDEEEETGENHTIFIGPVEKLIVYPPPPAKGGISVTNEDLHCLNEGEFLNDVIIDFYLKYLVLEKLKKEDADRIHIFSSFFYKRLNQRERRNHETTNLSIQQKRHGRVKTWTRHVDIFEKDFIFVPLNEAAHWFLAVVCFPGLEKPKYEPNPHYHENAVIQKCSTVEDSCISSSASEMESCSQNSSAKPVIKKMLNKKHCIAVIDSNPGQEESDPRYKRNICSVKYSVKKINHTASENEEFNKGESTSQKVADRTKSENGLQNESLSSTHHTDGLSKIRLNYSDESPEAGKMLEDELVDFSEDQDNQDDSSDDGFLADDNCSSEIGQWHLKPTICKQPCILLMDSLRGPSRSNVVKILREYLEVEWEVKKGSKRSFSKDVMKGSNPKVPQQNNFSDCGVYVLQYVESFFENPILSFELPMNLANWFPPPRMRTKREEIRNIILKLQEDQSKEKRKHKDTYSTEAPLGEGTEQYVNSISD

inhibition, active:
CCOC(=O)/C(C#N)=C/c1ccc(N2CCCCC2)cc1 52.8%, Cc1cccc(/C=N/NC(=O)CNc2cccc3ccccc23)n1 78.3%, O=c1c(-c2ccccc2)coc2cc(O)ccc12 60.4%, Cc1cc(NC(=O)Nc2ccccc2[N+](=O)[O-])no1 54%, O=C(Nc1nc2ccc([N+](=O)[O-])cc2s1)c1ccncc1 91.5%, Cc1cccc(NC(=O)COc2ccc(Br)cc2C)n1 69.2%, O=C(/C=C/c1ccco1)Nc1ccc(Oc2ccccc2)cc1 80.1%, Cc1ccc(O)c(NC(=O)c2cc(-c3ccco3)on2)c1 62.9%, Cc1cccc(-c2noc(-c3ccc(F)cc3)n2)c1 94.2%, Cc1ccc(-n2ncc3c(Nc4cccc(C(=O)O)c4)ncnc32)cc1 97.4%, C1=C(CCNc2ncnc3c2cnn3-c2ccccc2)CCCC1 62.1%, C/C(=N\Nc1nc2ccccc2[nH]1)c1cccs1 60.7%, O=c1c2cc(-c3ccccc3)sc2nc2n1N=C(c1cccs1)CS2 73.2%, C/C(=N\NC(=O)c1ccoc1C)c1ccccc1O 56.4%, CCCCCc1ccc(-c2ccc(C(=O)O)cc2)nc1 95.9%, Cc1ccsc1C(=O)OCC(=O)c1cc(C)n(CC2CCCO2)c1C (stereo not drawn) 97.8%, Cc1cccc(Nc2nc(-c3ccccc3)cs2)n1 93.1%, Nc1ncc(-c2cc3ccccc3oc2=O)s1 92.4%, O=c1oc2cc(O)ccc2cc1-c1ccc(F)cc1 98%, Cc1c(Cl)cccc1NC(=O)Nc1ccc(C(=O)N2CCCC2)cc1 61.5%

inhibition, inactive:
CC(NC(=O)COC(=O)c1ccc2c(c1)OCO2)c1ccccc1 (stereo not drawn) -2.95%, CC1=C/C(=N\OS(=O)(=O)c2ccccc2)C=CC1=O -4.19%, Cc1nc(NC(CC(C)C)C(=O)O)c2nc(C)oc2n1 (stereo not drawn) 7.07%, COc1ccc(N(Cc2ccccc2)S(=O)(=O)c2cccc(C(=O)O)c2)cc1 -6.92%, CCCCNC(=O)c1cn(CC)c2cc(N3CCN(C(=O)c4ccco4)CC3)c(F)cc2c1=O 12.7%, Cc1nn(-c2ccccc2)c2[nH]c(C(F)(F)F)cc(=O)c12 -1.92%, CC1CCC(CN2CCN=C2N(C)C)CC1 (stereo not drawn) -19.7%, Cc1nn(C)cc1C(=O)c1ccccc1 0.575%, O=C(/C=C/c1cnc2ccccc2n1)NC1CCCCCC1 -2.57%, COc1ccc(CN(C)C(=O)Cc2ccsc2)c(OC)c1OC -22.6%, C=CCC1(C#N)C(=S)NC(C)=C(C(=O)OCC)C1c1ccccc1 (stereo not drawn) -0.11%, COC(=O)C1=C(C)N(C)C(=S)NC1c1cc(OC)ccc1OC (stereo not drawn) 6.54%, COc1ccccc1OCC(=O)O/N=C(\N)c1ccccn1 13.8%, COc1ccc(COC(=O)c2n[nH]c3ccccc23)cc1F -5.01%, CC(C)OC(=O)C(C#N)c1nc2ccccc2nc1N1CCN(Cc2ccccc2)CC1 (stereo not drawn) 6.5%, CCCCCCCCCOC1OC(CO)C(O)C(O)C1NC(C)=O (stereo not drawn) -4.5%, CN(C)c1cc(-c2ccc(F)cc2)oc(=O)c1Cl -8.53%, O=C(/C=C/c1ccco1)NC(=S)Nc1ccccc1Br 6.12%, COc1ccccc1-n1nnnc1S(=O)(=O)Cc1ccc(Cl)cc1 -13.9%, Cc1ccc(/C=N/NC(=S)Nc2cccc(S(=O)(=O)N(C)C)c2)o1 -0.431%, CCN(CC)CCn1c(/N=C/c2cc(Br)ccc2O)nc2ccccc21 5.27%, COc1ccccc1NC(=O)C(C)OC(=O)c1ccc(-n2cnnn2)cc1 (stereo not drawn) -16.5%, COc1cccc(N2C(=O)CC(N3CCc4ccccc4C3)C2=O)c1 (stereo not drawn) 0.083%, CCN(CC)C(=O)CSc1ncnc2c1cnn2-c1ccccc1 22.4%, COc1ccc(S(=O)(=O)NCC(=O)NC2CC2)cc1OC -8.69%, CCCOc1ccc(NC(=O)CC2C(=O)N(C)C(=S)N2Cc2ccc3c(c2)OCO3)cc1 (stereo not drawn) -5.66%, C/C(N)=C(\C#N)C(=O)NCCc1ccccn1 -4.65%, Cc1cc(C)cc(NC(=O)N(C)Cc2ccccc2)c1 -7.22%, CNC(=S)N/N=C/c1ccc(OCc2ccccc2)c(Br)c1 -0.485%, CCOC(=O)c1sc(NC(=O)C2CSC3(C)CCC(=O)N23)nc1C (stereo not drawn) -17.8%, CC(=O)c1sc(N/N=C\c2ccc(C)cc2)nc1C 23.9%, CCc1nn(CCCN2CCN(c3cccc(Cl)c3)CC2)c(=O)n1CCOc1ccccc1 -12%, CCCCC(c1nnnn1CS(=O)(=O)c1ccc(C)cc1)N1CCC(C(N)=O)CC1 (stereo not drawn) -48.9%, CN(C)c1nnnn1-c1ccc(Cl)cc1 2.68%, CN(C(=O)CSc1nncc2ccccc12)C1CCCCC1 -34.7%, O=C(Cc1ccsc1)N1CCN(S(=O)(=O)c2cc(C(F)(F)F)cc(C(F)(F)F)c2)CC1 -12.7%, CC(C)(C)NC(=O)Cn1c(SCC(=O)Nc2nccs2)nc2ccccc21 1.04%, O=C(NCC1CCCO1)c1cc2c(s1)CCCC2 (stereo not drawn) 6.51%, CC(C)CCNC(=O)CC1C(=O)N(Cc2ccccc2)C(C)c2nc3ccccc3n21 (stereo not drawn) -1.07%, CNc1nc(SC)nc(N(C#N)CC(=O)OC)n1 11.5%, COc1ccc2oc(=O)cc(CN3CCOCC3)c2c1 -0.296%, COc1ccc(CN(Cc2ccco2)S(=O)(=O)c2ccc(S(=O)(=O)N3CCCC3)cc2)cc1 3.07%, Cc1cc(NC(=O)COc2ccc([N+](=O)[O-])cc2)no1 -2.83%, Cc1ccc(CNC(=O)CC2Sc3ccccc3NC2=O)cc1 (stereo not drawn) -4.12%, CC1CN(C(=S)Nc2cccc(F)c2)CC(C)O1 (stereo not drawn) 15.9%, O=C(COC(=O)c1ccc(F)cc1)Nc1ccc2c(c1)OCO2 -6.02%, C=CCN1CCN(C(=O)CCCc2ccccc2)CC1 0.31%, O=C(Nc1ccc2c(c1)OCCO2)C1CCCC1 15.1%, Cc1cnc(C(=O)OCC(=O)N2CCc3ccccc32)cn1 0.963%, COc1cc2ccccc2cc1C(=O)Nc1ccncc1 -5.66%, O=C(Nc1ccc(NC(=O)c2ccco2)c(Cl)c1)c1cccc([N+](=O)[O-])c1 14.1%, CCOC(=O)c1cc2cc3ccccc3cc2oc1=O 13.2%, CC(C)N1C(=O)N(c2ccccc2)C(C)(O)CC1(C)C (stereo not drawn) -17.1%, CN(Cc1ccccc1)C(=O)C1CCCN(c2ncnc3c2nc2n3CCCCC2)C1 (stereo not drawn) -17.3%, COc1ccc(C/C(C)=N/NC(=O)c2cc(C)oc2C)cc1 -24.2%, Cc1ccc2cccc(S(=O)(=O)N3CCN(c4ccccc4F)CC3)c2n1 -3.25%, COc1ccc(C)cc1S(=O)(=O)Nc1cccc(Cl)c1Cl -4.81%, Cc1ccc(F)c(NC(=O)CCOc2ccccc2C)c1 5.27%, CC(=O)c1cc2c(cc1N)OCO2 1.73%, Cc1nc2ccc(C(=O)N/N=C/c3ccc(O)cc3)cc2[nH]1 -6.89%, COc1ccc(NS(=O)(=O)c2cc(C(=O)Nc3ccccc3C(=O)O)ccc2C)cc1 -2.27%, CCOC(=O)c1cnc2sccn2c1=O -5.45%, COc1cccc(/C=C/c2ccc3ccccc3n2)c1OC(C)=O 14.1%, C/C(=N\NC(=O)CNC(=O)C(c1ccccc1)c1ccccc1)c1ccc(C)cc1 7.95%, O=C(COC(=O)c1ccncc1)c1ccccc1 -26.7%, CCOC(=O)c1ccc(NC(=O)c2cc(=O)[nH]c3ccccc23)cc1 -1.31%, CCOc1cc(/C=N/n2cnnc2)c(Br)cc1O 12.6%, CCCCCC(O)(CCN1CCCCC1)c1ccccc1 (stereo not drawn) 5.63%, COc1cccc(C(=O)CC(=O)C(=O)Nc2ccc([N+](=O)[O-])cc2C)c1 3.79%, CC(CO)(CO)NC(=O)c1ccc(=O)[nH]n1 -1.98%, Cc1ccc(S(=O)(=O)NCC(=O)N(CC(=O)NC2CCCCC2)Cc2ccco2)cc1 1.15%, CCC(CO)Oc1cc(NC(=O)c2cccc3ccccc23)c2ncn(C(C)C)c2c1 (stereo not drawn) -4.87%, CCCCCc1ccc(-c2cn(Cc3ccc4ccccc4c3)nn2)cc1 -16.8%, COc1ccccc1N1CCN(C(=O)CCS(=O)(=O)c2ccc3c(c2)NC(=O)C(C)S3)CC1 (stereo not drawn) 4.9%, Cc1ccc(NS(=O)(=O)c2cccs2)cc1S(=O)(=O)N1CCCCCC1 -3.66%, O=C(COC(=O)c1ccccn1)NNC(=O)c1ccc([N+](=O)[O-])cc1 -1.82%, O=C(OCC(=O)N1CCN(c2ccccc2)CC1)c1ccc([N+](=O)[O-])s1 49.4%, CC1(C)C2CCC13CS(=O)(=O)NC3C2 (stereo not drawn) -8.89%
